Data: PubChem BioAssay AID1159580 (chemical genetic matrix, 2015)
Several values for one entry are separate records, joined by “and”; a condition that tells them apart may be missing. Equal entries are not always repeated. Hit rate of the full screen: of about 5,500 compounds, about 2,000 (36%) were called active. About 18% were inconclusive and are not listed. No stated cut-off is given here; in the data, active means normalized growth mostly below about 0.91 (no sharp cut-off); inconclusive means no clear call, values can overlap the other calls; inactive means mostly above about 0.92. This is one part of the list.

Test: chemical genetic growth profiling, strain panel (AID 1159580);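 further: tested at 20 µM; growth read once vehicle control cultures reached saturation at 30 °C; 1 = growth at the plate median or of vehicle wells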
Settings: growth OD

Measured: normalized growth

CCN(CC)CCOC(=O)c1ccc(N)cc1
inactive: S. cerevisiae deletion strains, locus YJR075W, strain HOC1, stronger effect = lower value 1.07 | S. cerevisiae deletion strains, locus YKL009W, strain mrt4, stronger effect = lower value 0.978 | S. cerevisiae deletion strains, locus YKL068W, stronger effect = lower value 0.987 | S. cerevisiae deletion strains, locus YKL085W, strain MDH1 (second series), stronger effect = lower value 0.981 | S. cerevisiae deletion strains, locus YKL085W, strain MDH1, stronger effect = lower value 0.981 | S. cerevisiae deletion strains, locus YKL160W, strain elf1, stronger effect = lower value 1.01 | S. cerevisiae deletion strains, locus YKL190W, strain CNB1, stronger effect = lower value 1.01 | S. cerevisiae deletion strains, locus YKR001C, strain vps1, stronger effect = lower value 0.986 | S. cerevisiae deletion strains, locus YKR026C, strain gcn3, stronger effect = lower value 0.99 | S. cerevisiae deletion strains, locus YKR091W, strain srl3, stronger effect = lower value 0.988 | S. cerevisiae deletion strains, locus YLL001W, strain dnm1, stronger effect = lower value 1.02 | S. cerevisiae deletion strains, locus YLL026W, stronger effect = lower value 1 | S. cerevisiae deletion strains, locus YLL041C, strain sdh2, stronger effect = lower value 0.987 | S. cerevisiae deletion strains, locus YLR027C, strain aat2, stronger effect = lower value 0.994 | S. cerevisiae deletion strains, locus YLR039C, strain RIC1, stronger effect = lower value 1.03 | S. cerevisiae deletion strains, locus YLR058C, strain SHM2, stronger effect = lower value 1.01 | S. cerevisiae deletion strains, locus YLR102C, strain apc9, stronger effect = lower value 0.986 | S. cerevisiae deletion strains, locus YLR113W, strain HOG1, stronger effect = lower value 1.02 | S. cerevisiae deletion strains, locus YLR221C, strain rsa3, stronger effect = lower value 0.958 | S. cerevisiae deletion strains, locus YLR258W, strain gsy2, stronger effect = lower value 0.975 | S. cerevisiae deletion strains, locus YLR262C, strain YPT6 (second series), stronger effect = lower value 0.991 | S. cerevisiae deletion strains, locus YLR262C, strain YPT6, stronger effect = lower value 1.04 | S. cerevisiae deletion strains, locus YLR268W, strain sec22, stronger effect = lower value 0.959 | S. cerevisiae deletion strains, locus YLR320W, strain mms22, stronger effect = lower value 0.969 | S. cerevisiae deletion strains, locus YLR330W, strain CHS5, stronger effect = lower value 1.01 | S. cerevisiae deletion strains, locus YLR342W, strain FKS1 (second series), stronger effect = lower value 1 | S. cerevisiae deletion strains, locus YLR342W, strain FKS1, stronger effect = lower value 1.02 | S. cerevisiae deletion strains, locus YLR357W, strain rsc2, stronger effect = lower value 0.955 | S. cerevisiae deletion strains, locus YLR370C, strain arc18, stronger effect = lower value 1.01 | S. cerevisiae deletion strains, locus YLR371W, strain rom2, stronger effect = lower value 0.992 | S. cerevisiae deletion strains, locus YLR384C, strain iki3, stronger effect = lower value 0.991 | S. cerevisiae deletion strains, locus YLR418C, strain cdc73, stronger effect = lower value 0.975 | S. cerevisiae deletion strains, locus YML016C, strain PPZ1, stronger effect = lower value 1.01 | S. cerevisiae deletion strains, locus YML032C, strain rad52, stronger effect = lower value 0.99 | S. cerevisiae deletion strains, locus YML120C, strain ndi1, stronger effect = lower value 0.989 | S. cerevisiae deletion strains, locus YML124C, strain tub3, stronger effect = lower value 0.995 | S. cerevisiae deletion strains, locus YMR058W, strain fet3, stronger effect = lower value 0.983 | S. cerevisiae deletion strains, locus YMR078C, strain ctf18, stronger effect = lower value 0.992 | S. cerevisiae deletion strains, locus YMR125W, strain sto1, stronger effect = lower value 0.962 | S. cerevisiae deletion strains, locus YMR129W, stronger effect = lower value 0.982 | S. cerevisiae deletion strains, locus YMR205C, strain PFK2, stronger effect = lower value 1 | S. cerevisiae deletion strains, locus YMR223W, strain ubp8, stronger effect = lower value 0.997 | S. cerevisiae deletion strains, locus YMR231W, strain pep5, stronger effect = lower value 0.997 | S. cerevisiae deletion strains, locus YMR263W, strain SAP30, stronger effect = lower value 1.01 and 0.982 | S. cerevisiae deletion strains, locus YMR307W, strain GAS1, stronger effect = lower value 0.975 and 0.992 | S. cerevisiae deletion strains, locus YNL067W, strain RPL9B, stronger effect = lower value 1.01 | S. cerevisiae deletion strains, locus YNL071W, strain lat1, stronger effect = lower value 0.966 | S. cerevisiae deletion strains, locus YNL128W, strain TEP1, stronger effect = lower value 1.01 | S. cerevisiae deletion strains, locus YNL153C, strain GIM3, stronger effect = lower value 1.01 and 0.998 | S. cerevisiae deletion strains, locus YNL175C, strain NOP13, stronger effect = lower value 0.991 | S. cerevisiae deletion strains, locus YNL183C, strain NPR1, stronger effect = lower value 1 | S. cerevisiae deletion strains, locus YNL197C, strain WHI3, stronger effect = lower value 0.986 | S. cerevisiae deletion strains, locus YNL209W, strain ssb2, stronger effect = lower value 0.975 | S. cerevisiae deletion strains, locus YNL224C, strain SQS1, stronger effect = lower value 0.998 | S. cerevisiae deletion strains, locus YNL233W, strain BNI4, stronger effect = lower value 1.01 | S. cerevisiae deletion strains, locus YNL248C, strain rpa49, stronger effect = lower value 0.938 | S. cerevisiae deletion strains, locus YNL250W, strain rad50, stronger effect = lower value 0.986 | S. cerevisiae deletion strains, locus YNL271C, strain bni1, stronger effect = lower value 0.985 | S. cerevisiae deletion strains, locus YNL298W, strain CLA4, stronger effect = lower value 0.99 | S. cerevisiae deletion strains, locus YNL307C, strain MCK1, stronger effect = lower value 0.986 | S. cerevisiae deletion strains, locus YNL322C, strain KRE1 (second series), stronger effect = lower value 0.986 | S. cerevisiae deletion strains, locus YNL322C, strain KRE1, stronger effect = lower value 1 and 0.981 | S. cerevisiae deletion strains, locus YNR049C, strain mso1, stronger effect = lower value 0.975 | S. cerevisiae deletion strains, locus YNR052C, strain pop2, stronger effect = lower value 0.988 | S. cerevisiae deletion strains, locus YOL006C, strain TOP1, stronger effect = lower value 1.04 | S. cerevisiae deletion strains, locus YOL012C, strain htz1 0.92 | S. cerevisiae deletion strains, locus YOL147C, strain pex11, stronger effect = lower value 0.988 | S. cerevisiae deletion strains, locus YOR001W, strain rrp6, stronger effect = lower value 1.01 | S. cerevisiae deletion strains, locus YOR061W, strain CKA2, stronger effect = lower value 1.01 | S. cerevisiae deletion strains, locus YOR069W, strain VPS5, stronger effect = lower value 1.01 | S. cerevisiae deletion strains, locus YOR070C, strain gyp1, stronger effect = lower value 0.996 | S. cerevisiae deletion strains, locus YOR080W, strain dia2, stronger effect = lower value 0.996 | S. cerevisiae deletion strains, locus YOR083W, strain WHI5 (second series), stronger effect = lower value 0.979 | S. cerevisiae deletion strains, locus YOR083W, strain WHI5, stronger effect = lower value 1 | S. cerevisiae deletion strains, locus YOR106W, strain vam3, stronger effect = lower value 1.02 | S. cerevisiae deletion strains, locus YOR136W, strain idh2, stronger effect = lower value 0.996 | S. cerevisiae deletion strains, locus YOR144C, strain elg1, stronger effect = lower value 0.994 | S. cerevisiae deletion strains, locus YOR184W, strain ser1, stronger effect = lower value 0.991 | S. cerevisiae deletion strains, locus YOR231W, strain MKK1, stronger effect = lower value 1.02 | S. cerevisiae deletion strains, locus YOR265W, strain rbl2, stronger effect = lower value 0.985 | S. cerevisiae deletion strains, locus YOR270C, strain vph1, stronger effect = lower value 0.983 | S. cerevisiae deletion strains, locus YOR290C, strain snf2, stronger effect = lower value 0.946 | S. cerevisiae deletion strains, locus YOR316C, strain cot1, stronger effect = lower value 0.992 | S. cerevisiae deletion strains, locus YPL051W, strain arl3, stronger effect = lower value 0.997 | S. cerevisiae deletion strains, locus YPL055C, strain LGE1, stronger effect = lower value 1.03 | S. cerevisiae deletion strains, locus YPL078C, strain atp4, stronger effect = lower value 1.02 | S. cerevisiae deletion strains, locus YPL106C, strain sse1, stronger effect = lower value 0.929 | S. cerevisiae deletion strains, locus YPL240C, strain hsp82, stronger effect = lower value 0.991 | S. cerevisiae deletion strains, locus YPL241C, strain CIN2, stronger effect = lower value 0.993 | S. cerevisiae deletion strains, locus YPL256C, strain CLN2, stronger effect = lower value 1.04 | S. cerevisiae deletion strains, locus YPR119W, strain clb2, stronger effect = lower value 0.986 | S. cerevisiae deletion strains, locus YPR141C, strain kar3, stronger effect = lower value 0.989 | S. cerevisiae deletion strains, locus YPR163C, strain tif3, stronger effect = lower value 0.994 | S. cerevisiae deletion strains, locus YPR167C, strain met16, stronger effect = lower value 0.991 | S. cerevisiae deletion strains, strain wtn01, stronger effect = lower value 0.996 | S. cerevisiae strains, strain wild type, stronger effect = lower value 1.01
